# In the supplement of paper PMC4466140:
# Assays:
# Assay in all cases: SPOT peptide array binding signal intensity (averaged, normalized) (arbitrary units (background-subtracted, floor 0; scale differs between SH3 domains)); higher = stronger binding of the SH3 domain to the peptide
# AgAbp1 = target: AgAbp1
# In short: (§1)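 Cellulose membranes carried synthetic 15-mer peptides with cysteines swapped for serines. These were incubated overnight at 4°C with 10 μg/ml of GST-fused SH3 domains from four yeast species in TBS-based blocking buffer. Binding signal, detected with anti-GST antibody and quantified in Genespotter, is the normalized, background-subtracted spot intensity averaged over replicates, in arbitrary units specific to each domain.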
# AgBbc1 = target: AgBbc1
# In short: as §1
# AgBem1-D1 = target: AgBem1-D1
# In short: as §1
# AgBzz1-D1 = target: AgBzz1-D1
# In short: as §1
# AgBzz1-D2 = target: AgBzz1-D2
# In short: as §1
# AgCyk3 = target: AgCyk3
# In short: as §1
# AgFus1 = target: AgFus1
# In short: as §1
# AgHof1 = target: AgHof1
# In short: as §1
# AgHse1 = target: AgHse1
# In short: as §1
# AgLsb1 = target: AgLsb1
# In short: as §1
# AgLsb4 = target: AgLsb4
# In short: as §1
# AgMyo5 = target: AgMyo5
# In short: as §1
# AgNbp2 = target: AgNbp2
# In short: as §1
# AgRvs167 = target: AgRvs167
# In short: as §1
# AgSho1 = target: AgSho1
# In short: as §1
# AgSla1-D1-D2 = target: AgSla1-D1-D2
# In short: as §1
# AgSla1-D3 = target: AgSla1-D3
# In short: as §1
# CaAbp1-D1 = target: CaAbp1-D1
# In short: as §1
# CaAbp1-D2 = target: CaAbp1-D2
# In short: as §1
# CaBbc1 = target: CaBbc1
# In short: as §1
# CaBem1-D1 = target: CaBem1-D1
# In short: as §1
# CaBzz1-D1 = target: CaBzz1-D1
# In short: as §1
# CaBzz1-D2 = target: CaBzz1-D2
# In short: as §1
# CaCyk3 = target: CaCyk3
# In short: as §1
# CaFus1 = target: CaFus1
# In short: as §1
# CaHof1 = target: CaHof1
# In short: as §1
# CaHse1 = target: CaHse1
# In short: as §1
# CaLsb1 = target: CaLsb1
# In short: as §1
# CaLsb4 = target: CaLsb4
# In short: as §1
# CaMyo5 = target: CaMyo5
# In short: as §1
# CaNbp2 = target: CaNbp2
# In short: as §1
# CaRvs167 = target: CaRvs167
# In short: as §1
# CaRvs167-3 = target: CaRvs167-3
# In short: as §1
# CaSho1 = target: CaSho1
# In short: as §1
# CaSla1-D1-D2 = target: CaSla1-D1-D2
# In short: as §1
# CaSla1-D3 = target: CaSla1-D3
# In short: as §1
# ScAbp1 = target: ScAbp1
# In short: as §1
# ScBbc1 = target: ScBbc1
# In short: as §1
# ScBem1-D1 = target: ScBem1-D1
# In short: as §1
# ScBzz1-D1 = target: ScBzz1-D1
# In short: as §1
# ScBzz1-D2 = target: ScBzz1-D2
# In short: as §1
# ScCyk3 = target: ScCyk3
# In short: as §1
# ScFus1 = target: ScFus1
# In short: as §1
# ScHof1 = target: ScHof1
# In short: as §1
# ScHse1 = target: ScHse1
# In short: as §1
# ScLsb1 = target: ScLsb1
# In short: as §1
# ScLsb2 = target: ScLsb2
# In short: as §1
# ScLsb3 = target: ScLsb3
# In short: as §1
# ScLsb4 = target: ScLsb4
# In short: as §1
# ScMyo3 = target: ScMyo3
# In short: as §1
# ScMyo5 = target: ScMyo5
# In short: as §1
# ScNbp2 = target: ScNbp2
# In short: as §1
# ScPex13 = target: ScPex13
# In short: as §1
# ScRvs167 = target: ScRvs167
# In short: as §1
# ScSho1 = target: ScSho1
# In short: as §1
# ScSla1-D1-D2 = target: ScSla1-D1-D2
# In short: as §1
# ScSla1-D3 = target: ScSla1-D3
# In short: as §1
# SpAbp1-D1 = target: SpAbp1-D1
# In short: as §1
# SpBbc1 = target: SpBbc1
# In short: as §1
# SpBzz1-D1 = target: SpBzz1-D1
# In short: as §1
# SpBzz1-D2 = target: SpBzz1-D2
# In short: as §1
# SpCyk3 = target: SpCyk3
# In short: as §1
# SpHof1 = target: SpHof1
# In short: as §1
# SpHof1-2 = target: SpHof1-2
# In short: as §1
# SpHof1-3 = target: SpHof1-3
# In short: as §1
# SpHse1 = target: SpHse1
# In short: as §1
# SpLsb1 = target: SpLsb1
# In short: as §1
# SpLsb4 = target: SpLsb4
# In short: as §1
# SpMyo1 = target: SpMyo1
# In short: as §1
# SpNbp2 = target: SpNbp2
# In short: as §1
# SpPex13 = target: SpPex13
# In short: as §1
# SpRvs167 = target: SpRvs167
# In short: as §1
# SpSla1-D1-D2 = target: SpSla1-D1-D2
# In short: as §1
# SpSla1-D3 = target: SpSla1-D3
# In short: as §1
binder,measurement,setting,value
NNFYRPLLRSVLVLL,SPOT peptide array binding signal intensity,AgAbp1,≤ 0
same,SPOT peptide array binding signal intensity,AgBbc1,≤ 0
same,SPOT peptide array binding signal intensity,AgBem1-D1,8
same,SPOT peptide array binding signal intensity,AgBzz1-D1,13
same,SPOT peptide array binding signal intensity,AgBzz1-D2,18
same,SPOT peptide array binding signal intensity,AgCyk3,≤ 0
same,SPOT peptide array binding signal intensity,AgFus1,246
same,SPOT peptide array binding signal intensity,AgHof1,≤ 0
same,SPOT peptide array binding signal intensity,AgHse1,722
same,SPOT peptide array binding signal intensity,AgLsb1,0.5
same,SPOT peptide array binding signal intensity,AgLsb4,10.5
same,SPOT peptide array binding signal intensity,AgMyo5,≤ 0
same,SPOT peptide array binding signal intensity,AgNbp2,6.5
same,SPOT peptide array binding signal intensity,AgRvs167,1
same,SPOT peptide array binding signal intensity,AgSho1,14.5
same,SPOT peptide array binding signal intensity,AgSla1-D1-D2,1
same,SPOT peptide array binding signal intensity,AgSla1-D3,2
same,SPOT peptide array binding signal intensity,CaAbp1-D1,≤ 0
same,SPOT peptide array binding signal intensity,CaAbp1-D2,≤ 0
same,SPOT peptide array binding signal intensity,CaBbc1,≤ 0
same,SPOT peptide array binding signal intensity,CaBem1-D1,≤ 0
same,SPOT peptide array binding signal intensity,CaBzz1-D1,≤ 0
same,SPOT peptide array binding signal intensity,CaBzz1-D2,1
same,SPOT peptide array binding signal intensity,CaCyk3,≤ 0
same,SPOT peptide array binding signal intensity,CaFus1,2730
same,SPOT peptide array binding signal intensity,CaHof1,0.75
same,SPOT peptide array binding signal intensity,CaHse1,21.8
same,SPOT peptide array binding signal intensity,CaLsb1,≤ 0
same,SPOT peptide array binding signal intensity,CaLsb4,≤ 0
same,SPOT peptide array binding signal intensity,CaMyo5,≤ 0
same,SPOT peptide array binding signal intensity,CaNbp2,72.5
same,SPOT peptide array binding signal intensity,CaRvs167,3
same,SPOT peptide array binding signal intensity,CaRvs167-3,1
same,SPOT peptide array binding signal intensity,CaSho1,80
same,SPOT peptide array binding signal intensity,CaSla1-D1-D2,≤ 0
same,SPOT peptide array binding signal intensity,CaSla1-D3,≤ 0
same,SPOT peptide array binding signal intensity,ScAbp1,≤ 0
same,SPOT peptide array binding signal intensity,ScBbc1,0.75
same,SPOT peptide array binding signal intensity,ScBem1-D1,4
same,SPOT peptide array binding signal intensity,ScBzz1-D1,19
same,SPOT peptide array binding signal intensity,ScBzz1-D2,6
same,SPOT peptide array binding signal intensity,ScCyk3,57.5
same,SPOT peptide array binding signal intensity,ScFus1,238
same,SPOT peptide array binding signal intensity,ScHof1,1
same,SPOT peptide array binding signal intensity,ScHse1,1040
same,SPOT peptide array binding signal intensity,ScLsb1,0.5
same,SPOT peptide array binding signal intensity,ScLsb2,1
same,SPOT peptide array binding signal intensity,ScLsb3,0.5
same,SPOT peptide array binding signal intensity,ScLsb4,≤ 0
same,SPOT peptide array binding signal intensity,ScMyo3,≤ 0
same,SPOT peptide array binding signal intensity,ScMyo5,≤ 0
same,SPOT peptide array binding signal intensity,ScNbp2,13
same,SPOT peptide array binding signal intensity,ScPex13,0.25
same,SPOT peptide array binding signal intensity,ScRvs167,2.33
same,SPOT peptide array binding signal intensity,ScSho1,350
same,SPOT peptide array binding signal intensity,ScSla1-D1-D2,≤ 0
same,SPOT peptide array binding signal intensity,ScSla1-D3,0.5
same,SPOT peptide array binding signal intensity,SpAbp1-D1,≤ 0
same,SPOT peptide array binding signal intensity,SpBbc1,≤ 0
same,SPOT peptide array binding signal intensity,SpBzz1-D1,8
same,SPOT peptide array binding signal intensity,SpBzz1-D2,0.5
same,SPOT peptide array binding signal intensity,SpCyk3,6.5
same,SPOT peptide array binding signal intensity,SpHof1,3
same,SPOT peptide array binding signal intensity,SpHof1-2,4
same,SPOT peptide array binding signal intensity,SpHof1-3,366
same,SPOT peptide array binding signal intensity,SpHse1,1050
same,SPOT peptide array binding signal intensity,SpLsb1,≤ 0
same,SPOT peptide array binding signal intensity,SpLsb4,≤ 0
same,SPOT peptide array binding signal intensity,SpMyo1,≤ 0
same,SPOT peptide array binding signal intensity,SpNbp2,0.5
same,SPOT peptide array binding signal intensity,SpPex13,5.5
same,SPOT peptide array binding signal intensity,SpRvs167,0.667
same,SPOT peptide array binding signal intensity,SpSla1-D1-D2,4
same,SPOT peptide array binding signal intensity,SpSla1-D3,≤ 0
GERSRPLVISILSSA,SPOT peptide array binding signal intensity,SpBzz1-D2,0.75
same,SPOT peptide array binding signal intensity,SpCyk3,26.5
same,SPOT peptide array binding signal intensity,SpHof1,146
same,SPOT peptide array binding signal intensity,SpHof1-2,12.2
same,SPOT peptide array binding signal intensity,SpHof1-3,113
same,SPOT peptide array binding signal intensity,SpHse1,482
same,SPOT peptide array binding signal intensity,SpLsb1,≤ 0
same,SPOT peptide array binding signal intensity,SpLsb4,9
same,SPOT peptide array binding signal intensity,SpMyo1,6
same,SPOT peptide array binding signal intensity,SpNbp2,146
same,SPOT peptide array binding signal intensity,SpPex13,28
same,SPOT peptide array binding signal intensity,SpRvs167,0.333
same,SPOT peptide array binding signal intensity,SpSla1-D1-D2,≤ 0
same,SPOT peptide array binding signal intensity,SpSla1-D3,11
VYTRTAFQIPGDDKI,SPOT peptide array binding signal intensity,AgAbp1,≤ 0
same,SPOT peptide array binding signal intensity,AgBbc1,≤ 0
same,SPOT peptide array binding signal intensity,AgBem1-D1,≤ 0
same,SPOT peptide array binding signal intensity,AgBzz1-D1,29
same,SPOT peptide array binding signal intensity,AgBzz1-D2,20
same,SPOT peptide array binding signal intensity,AgCyk3,0.5
same,SPOT peptide array binding signal intensity,AgFus1,≤ 0
same,SPOT peptide array binding signal intensity,AgHof1,10
same,SPOT peptide array binding signal intensity,AgHse1,≤ 0
same,SPOT peptide array binding signal intensity,AgLsb1,474
same,SPOT peptide array binding signal intensity,AgLsb4,≤ 0
same,SPOT peptide array binding signal intensity,AgMyo5,≤ 0
same,SPOT peptide array binding signal intensity,AgNbp2,≤ 0
same,SPOT peptide array binding signal intensity,AgRvs167,0.333
same,SPOT peptide array binding signal intensity,AgSho1,≤ 0
same,SPOT peptide array binding signal intensity,AgSla1-D1-D2,≤ 0
same,SPOT peptide array binding signal intensity,AgSla1-D3,≤ 0
same,SPOT peptide array binding signal intensity,CaAbp1-D1,≤ 0
same,SPOT peptide array binding signal intensity,CaAbp1-D2,≤ 0
same,SPOT peptide array binding signal intensity,CaBbc1,3
same,SPOT peptide array binding signal intensity,CaBem1-D1,≤ 0
same,SPOT peptide array binding signal intensity,CaBzz1-D1,83.5
same,SPOT peptide array binding signal intensity,CaBzz1-D2,26
same,SPOT peptide array binding signal intensity,CaCyk3,≤ 0
same,SPOT peptide array binding signal intensity,CaFus1,≤ 0
same,SPOT peptide array binding signal intensity,CaHof1,≤ 0
same,SPOT peptide array binding signal intensity,CaHse1,≤ 0
same,SPOT peptide array binding signal intensity,CaLsb1,184
same,SPOT peptide array binding signal intensity,CaLsb4,≤ 0
same,SPOT peptide array binding signal intensity,CaMyo5,≤ 0
